# Entries with a potency or affinity are not part of this list. Values without a mark were called inactive. The rule behind the calls is not given here.
# Assay: West Nile virus cytopathic effect inhibition, cell-based (AID 2419)
# Conditions: West Nile virus-infected cells, stronger effect = higher value; at 200 µM unless noted
row,SMILES,max CPE inhibition
1,COc1cccc2c(=O)n(-c3ccccc3)c(SCC(=O)Nc3ccc4c(c3)CCC4)nc12,2.38% [at 12.5 µM]
2,OC1c2cc(I)ccc2N=C2CCCN21 (stereo not given),0.77% [at 0.39 µM]
3,Cc1ccc2nc(SCC(=O)Nc3ccc4c(c3)CCC4)n(-c3ccccc3)c(=O)c2c1,6.42% [at 25 µM]
4,O=C(CSc1nc2cccc(F)c2c(=O)n1-c1ccccc1)Nc1ccc2c(c1)CCC2,2.29% [at 25 µM]
5,O=C(CSc1nc2ccccc2c(=O)n1-c1ccc(F)cc1F)Nc1ccc(N2CCOCC2)cc1,1.05% [at 0.39 µM]
6,OC1c2c(F)cccc2N=C2CCCCN21 (stereo not given),0.91% [at 0.39 µM]
7,O=C(CSc1nc2ccc(F)cc2c(=O)n1-c1ccccc1)Nc1ccc2c(c1)CCC2,3.95%
8,OC1c2c(F)cccc2N=C2CCCCCN21 (stereo not given),1.99% [at 0.39 µM]
9,Cc1cc(OC(=O)c2c(F)cccc2F)n(Cc2ccccc2)n1,1.92%
10,O=C(CSc1nc2ccccc2c(=O)n1-c1ccc(F)cc1)Nc1ccc2c(c1)CCC2,29.6% [at 100 µM]
11,COc1ccc(Cn2nc(C)cc2OC(=O)c2ccccc2)cc1,1.5%
12,COc1ccc(Cn2nc(C)cc2OC(=O)c2c(F)cccc2F)cc1,1.63%
13,C=CCN(C(=O)c1ccccc1Cl)c1nc(-c2ccc(OC)cc2)cs1,1.14%
14,OC1c2cc(Br)ccc2N=C2CCCCN21 (stereo not given),0.62% [at 3.13 µM]
15,OC1c2c(F)cccc2N=C2CCCN21 (stereo not given),0.91% [at 0.39 µM]
16,Cc1cccc2c(=O)n(-c3ccccc3)c(SCC(=O)Nc3ccc4c(c3)CCC4)nc12,2.82% [at 25 µM]
17,OC1c2cc(Br)ccc2N=C2CCCCCN21 (stereo not given),6.41% [at 0.78 µM]
18,COc1ccc(Cn2nc(C)cc2OC(=O)c2c(F)ccc(C)c2F)cc1,14%
19,O=C(CSc1nc2cccc(I)c2c(=O)n1-c1ccccc1)Nc1ccc2c(c1)CCC2,3.08%
20,OC1c2cc(Cl)cc(Cl)c2N=C2CCCN21 (stereo not given),1.94% [at 0.78 µM]

# Reference: PubChem BioAssay AID2419 (Southern Research Specialized Biocontainment Screening …, 2010)
